PD-1 reversal: reversal of PD-1 mediated T-cell inhibition. primary human CD4 T cells, PD-L1 beads, CellTiter-Glo 96 h. 29,000 tested, under 10 active. activation, % (no concentration beside the values); call rule not given here
STK33 inh: inhibitors of human STK33 kinase | Q9BYT3 | ADP-Glo luminescence, MBP substrate | inhibition, % at 12.5 µM | hit rate 0.44% among 27,000; in the data active means inhibition above about 20%
Target sequence (Q9BYT3 whole entry, looked up): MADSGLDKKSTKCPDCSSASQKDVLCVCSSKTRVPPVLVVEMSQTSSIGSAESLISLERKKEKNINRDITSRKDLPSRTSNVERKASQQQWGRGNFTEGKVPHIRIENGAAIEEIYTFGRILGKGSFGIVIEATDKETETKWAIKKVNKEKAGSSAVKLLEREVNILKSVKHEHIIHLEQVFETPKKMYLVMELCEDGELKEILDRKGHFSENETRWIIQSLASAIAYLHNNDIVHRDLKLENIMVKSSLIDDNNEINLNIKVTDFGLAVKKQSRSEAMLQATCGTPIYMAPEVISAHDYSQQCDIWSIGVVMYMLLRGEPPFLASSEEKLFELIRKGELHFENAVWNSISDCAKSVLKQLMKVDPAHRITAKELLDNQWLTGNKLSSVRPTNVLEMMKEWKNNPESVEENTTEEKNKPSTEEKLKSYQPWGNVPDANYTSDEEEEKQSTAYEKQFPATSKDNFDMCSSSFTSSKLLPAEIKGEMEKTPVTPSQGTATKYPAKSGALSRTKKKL
NOMO-1 viab: STK33 inhibitor candidate reducing NOMO-1 cell viability; inhibition, % (test concentration not listed); NOMO-1 AML viability, CellTiter-Glo luminescence, 72 h; hit rate 7.5% among 37,000; in the data active means inhibition above about 80%
Hits are given with their value; n = inactive; u = inconclusive; x = no result shown. Many of the other results were omitted from the sample, so hits are more common in it than they were.

SMILES | PD-1 reversal | STK33 inh | NOMO-1 viab
C[C@@H]1CN([C@@H](C)CO)C(=O)Cc2cc(NC(=O)CCN3CCOCC3)ccc2O[C@@H]1CN(C)Cc1ccc(C(=O)Nc2ccccc2N)cc1 | n | x | n
Cc1ccccc1S(=O)(=O)N1CCN(Cc2cccc(OCCO)c2)CC1 | x | n | x
COc1cc2c(cc1-c1coc3c4c(ccc3c1=O)OC(C)(C)C=C4)OCO2 | n | n | 87
CCOC(=O)c1cnc2ccc(OCC)cc2c1N1CCN(c2ccccc2)CC1 | n | x | n
C[C@@H]1CCCCO[C@H](CN(C)C(=O)C2CCCCC2)[C@@H](C)CN([C@H](C)CO)C(=O)c2cc(NS(=O)(=O)c3ccc(Cl)cc3)ccc2O1 | x | n | n
COC(=O)c1ccc(Cl)c(NC(=O)C(C)N(c2ccc(C)cc2)S(C)(=O)=O)c1 (stereo not given) | n | n | n
C[C@@H]1CN([C@@H](C)CO)C(=O)Cc2cc(N(C)C)ccc2O[C@@H]1CN(C)Cc1ccc(Oc2ccccc2)cc1 | x | n | 106
C[C@@H]1CN([C@@H](C)CO)C(=O)c2cc(NS(=O)(=O)c3ccc(F)cc3)ccc2O[C@H]1CN(C)Cc1ccc(-c2ccccc2)cc1 | x | x | 107
Cc1ccc(S(=O)(=O)N(C)CC(=O)Nc2ccc(Nc3ccccc3)cc2)cc1 | n | n | n
O=C(CSc1nc2ccccc2o1)Nc1ccc(I)cc1 | x | n | n
C=CC(C)(C)[C@@]12C[C@H]3C(=O)Nc4ccccc4C(=O)N3[C@@H]1Nc1ccccc12 | n | n | 92
COC(=O)Nc1nc2ccc(S(=O)c3ccccc3)cc2[nH]1 (stereo not given) | x | n | 102
C[C@@H]1CN([C@H](C)CO)C(=O)c2cccc(NC(=O)c3ccc(-c4nccs4)cc3)c2O[C@H]1CN(C)Cc1ccc(Cl)c(Cl)c1 | n | x | 106
Cc1ccc2nc(SCC(=O)NCc3ccccc3)[nH]c2c1 | n | n | n
CCOC(=O)c1ccc2nc(C(F)(F)F)nc(N3CCCCC3)c2c1 | n | x | n
CC(C)(C)C1CCC2(CC1)C(C#N)C2(C#N)C(=O)c1ccccc1 (stereo not given) | n | x | 125
O=C(CSc1nnc(-c2ccco2)o1)c1ccc(Oc2ccccc2)cc1 | x | n | n
Cc1ccc(-c2nc(S(=O)(=O)c3ccc(F)cc3)c(SCC(N)=O)o2)cc1 | n | n | n
Cc1c(C)c(C)c(S(=O)(=O)NC(C)(C)C)c(C)c1C | n | x | n
Cc1ccc(Cl)cc1NC(=O)CSc1nnc(-c2ccccc2)n1-c1ccccc1 | n | n | n
COc1cc(C(=O)Nc2cccc(-c3nc4ncccc4o3)c2)cc(OC)c1OC | x | 30 | n
COC(=O)C(C)c1ccc(C(=O)c2cccs2)cc1 (stereo not given) | x | n | n
O=C(CCSc1ccccc1)NC12CC3CC(CC(C3)C1)C2 | n | n | n
O=C1CSC(=S)N1CCc1ccc(Cl)cc1 | n | x | 113
CN(C)CCNc1nc2c(c(=O)n(C)c(=O)n2C)n1Cc1ccccc1F | x | n | n
SMILES | PD-1 reversal | STK33 inh | NOMO-1 viab
Cc1sc2ncnc(SCC(=O)Nc3ccccc3[N+](=O)[O-])c2c1C | n | n | n
O=C(Nc1cc(-c2ccc(Cl)cc2)[nH]n1)C1Cc2ccccc2C1 | n | x | n
O=C(Nc1ccc(F)cc1F)c1cccnc1Sc1cccs1 | n | x | n
Cc1ccc(Nc2nc(N)nc(CN3CCN(C(c4ccccc4)c4ccccc4)CC3)n2)cc1 | n | n | 89
COc1ccc(S(=O)(=O)Nc2ccc3c(c2)C(=O)N([C@H](C)CO)C[C@@H](C)[C@H](CN(C)Cc2ccc(-c4ccccc4)cc2)O3)cc1 | n | n | n
CCc1ccc(C(Nc2ccccn2)c2ccc3ccc(C)nc3c2O)cc1 (stereo not given) | x | n | 110
N#Cc1ccccc1OCCCn1cnc2ccccc21 | n | n | n
CCOc1ccc2ccccc2c1C(=O)NCc1ccco1 | n | n | n
Cc1ccc(F)cc1NC(=O)CCCSc1nc(-c2ccco2)cc(C(F)(F)F)n1 | n | n | n
S=C(NCCc1ccccc1)N1CCc2ccccc21 | n | n | n
Cc1[nH]c2ccccc2c1C(=O)CSc1nc2scc(-c3ccco3)c2c(=O)n1-c1ccccc1 | n | n | n
CCCCCC(=O)Cc1cc(O)c(O)c2c1C(=O)Oc1cc(O)c(C(=O)O)c(CCCCC)c1O2 | n | n | 108
N#CCCCN1C(=O)C(O)(CC(=O)c2ccc3c(c2)OCCO3)c2ccccc21 (stereo not given) | n | n | n
CC1(C)C(=O)C=C[C@@]2(C)C1CC(=O)[C@@]1(C)C3=CC(=O)O[C@@H](c4ccoc4)[C@]3(C)CCC12 (stereo not given in full) | x | n | n
CCOc1nc(NCCO)nc(Nc2ccc(OC)cc2OC)n1 | n | n | n
CC(=O)Nc1ccc(NC(=O)c2cccc(C(=O)OC(C)C)n2)cc1 | n | x | 107
CCN(CC)c1ccc2cc(C(N)=O)c(=Nc3ccc(F)cc3)oc2c1 | n | x | 94
C[C@H](CO)N1C[C@H](C)[C@@H](CN(C)Cc2ccc3c(c2)OCO3)Oc2c(NC(=O)Nc3ccc4c(c3)OCO4)cccc2C1=O | n | x | n
C[C@@H]1CN([C@@H](C)CO)C(=O)Cc2cc(NC(=O)Nc3ccc(C(F)(F)F)cc3)ccc2O[C@@H]1CN(C)Cc1ccc(C(=O)Nc2ccccc2N)cc1 | n | x | 127
C[C@H]1CN([C@@H](C)CO)C(=O)Cc2cc(NS(=O)(=O)c3ccc(F)cc3)ccc2O[C@H]1CN(C)Cc1ccc(Oc2ccccc2)cc1 | n | n | 122.2
COc1ccc(C2C3=C(CC(C)(C)CC3=O)Nc3ccccc3N2C(C)=O)cc1COc1ccc(F)cc1 (stereo not given) | n | n | n
O=C(CSc1nc(-c2ccccc2)cc(C(F)(F)F)n1)Nc1ccc(F)cc1 | x | n | n
Cc1ccc(S(=O)(=O)Nc2cccc3c2O[C@H](CN(C)Cc2ccc(-c4ccccc4)cc2)[C@@H](C)CN([C@H](C)CO)C3=O)cc1 | n | x | n
C[C@H](CO)N1C[C@H](C)[C@H](CN(C)Cc2ccc(C(=O)Nc3ccccc3N)cc2)Oc2ccc(NC(=O)Nc3cccc4ccccc34)cc2C1=O | n | x | u
CC(C)C(=O)Nc1ccc(C(=O)NCc2ccco2)cc1 | x | n | n
SMILES | PD-1 reversal | STK33 inh | NOMO-1 viab
C[C@@H]1CN([C@H](C)CO)C(=O)Cc2cc(NC(=O)Nc3ccc(F)cc3)ccc2O[C@H]1CN(C)Cc1ccc(-c2ccccc2)cc1 | n | n | 127
CC(C)(C)c1ccc(C(O)CCCN2CCC(C(O)(c3ccccc3)c3ccccc3)CC2)cc1 (stereo not given) | n | n | 142
COc1ccc(S(=O)(=O)Nc2ccc3c(c2)C(=O)N([C@@H](C)CO)C[C@@H](C)[C@@H](CN(C)Cc2ccc(-c4ccccc4)cc2)O3)cc1 | n | n | 91
Cc1ccc(S(=O)(=O)N(C)CCCc2nc3ccccc3[nH]2)cc1 | x | n | n
CCOc1ccc(NC(=O)C(C)Sc2nc3ccccc3c(=O)n2-c2cccc(C)c2)cc1 (stereo not given) | n | n | n
C[C@@H]1CN([C@@H](C)CO)C(=O)Cc2cc(N(C)C)ccc2O[C@@H]1CN(C)Cc1ccccc1 | x | n | 122
Cc1ccc(CN2C(=O)N(c3ccccc3)C(=O)C2CC(=O)Nc2ccccc2)cc1 (stereo not given) | n | n | n
O=C(O)c1ccc(NS(=O)(=O)c2cc3c4c(cccc4c2)C(=O)NC3=O)cc1 | n | x | 140.5
O=C(COc1cc(Cl)c(Cl)cc1Cl)NCc1ccco1 | n | n | n
Cc1coc(C)c1C(=O)CC1(O)C(=O)N(CCc2ccccc2)c2ccc(Cl)cc21 (stereo not given) | x | n | 88

Screening results as filed in PubChem BioAssay.
